Laboratory results published in PubChem BioAssay (NCATS).
Records with an inconclusive call do not appear. Unmarked numbers belong to inactive results. Activity calls are given as the source filed them. The call rests on the fitted dose curve; in most records, active means well fitted inhibition curve with a large enough effect; inconclusive means small, poorly fitted or top-dose-only effect; inactive means flat fitted curve, though single readings scatter.

System: Zika virus NS2B-NS3 protease
Test: Primary screen GU AMC qHTS for Zika virus inhibitors (AID 1347154); further: nearly all actives have a fitted effect of over 70% in size;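 on activity change, negative = inhibition: 0% = no-inhibitor control and -100% = no-enzyme control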
Settings: Zika NS2B-NS3 unlinked protease, AMC fluorogenic substrate; series mostly up to 54.1 µM; activity change, negative = inhibition: at the top concentration
Procedure, shortened: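 Unlinked Zika NS2B hydrophilic domain/NS3 protease domain noncovalent complex (25 nM final) in 10 mM Tris-HCl pH 8.0, 0.01% Tween 20, with AMC peptide substrate. Fluorescence (ex 340, em 450 nm) change over 15 min, room temperature; percent inhibition fitted to 4-parameter Hill equation.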
Potency means the concentration at half of the fitted maximal effect.

Structure (SMILES) | activity change, negative = inhibition | Potency
c1ccc(N2CCNCC2)cc1 | 7.67% | 
C[C@]12CCC(=O)C=C1CC[C@@H]1[C@@H]2CC[C@]2(C)C(=O)CC[C@@H]12 |  | inactive
CC(C)c1c(CN(C)C(C)Cc2ccccc2)n(C)n(-c2ccccc2)c1=O (stereo not drawn) | -1.15% | 
[N-]=[N+]=CC(=O)OC[C@H](N)C(=O)O | 2.45% | 
CC(Cc1ccccc1)NCCn1cnc2c1c(=O)n(C)c(=O)n2C (stereo not drawn) | 3.04% [at 104 µM] | 
CC(C)=CC1C(C(=O)OCN2C(=O)C3=C(CCCC3)C2=O)C1(C)C (stereo not drawn) | -8.82% | 
CCc1cc2c(s1)-n1c(C)nnc1CN=C2c1ccccc1Cl | 1.2% | 
Clc1cccc(SC2CCNCC2)n1 |  | inactive
C[C@@H](N)[C@@H](O)c1ccccc1 | -4.99% | 
CCCCCCC(=O)CCCCCC/C=C/C[C@@H](O)[C@H](O)[C@@](N)(CO)C(=O)O | 3.5% [at 25.8 µM] | 
CCN(CCO)CCn1c(Cc2ccccc2)nc2c1c(=O)n(C)c(=O)n2C | -2.66% | 
CCCCC/C=C\C/C=C\C/C=C\C/C=C\CCCC(=O)NCC(=O)O |  | 25.6 µM (active)
NC1=NC(=O)C(c2ccccc2)O1 (stereo not drawn) | 1.16% | 
Clc1ccc(C(c2ccc(Cl)cc2)C(Cl)(Cl)Cl)cc1 | -13.2% | 
COc1c2c(cc3c1OCO3)CCN(C)C2 | 1.39% | 
CCN(CC)C(=O)[C@@H]1C=C2c3cccc4[nH]cc(c34)C[C@H]2N(C)C1 |  | 35.5 µM (active)
C=CCC1([C@H](C)CCC)C(=O)NC(=O)NC1=O | 0.0325% [at 104 µM] | 
O=C1c2ccccc2C(=O)C1C(=O)C(c1ccccc1)c1ccccc1 | 0.91% | 
CCC(CC)(CNC(=O)CCCO)c1cccc(OC)c1 | -4.03% | 

Structure (SMILES) | activity change, negative = inhibition | Potency
Nc1ccc([As](=O)(O)O)cc1 | -1.72% | 
C=CCN1C[C@H](C)N([C@H](c2ccc(C(=O)N(CC)CC)cc2)c2cccc(OC)c2)C[C@H]1C |  | inactive
COc1ccc2c3c1O[C@H]1[C@H](O)CC[C@H]4[C@@H](C2)N(C)CC[C@@]341 | 3.88% [at 104 µM] | 
CCOC(=O)CC(SP(=S)(OC)OC)C(=O)OCC (stereo not drawn) |  | inactive
C#CC(O)(C=CCl)CC (stereo not drawn) | -2.5% | 
CC(C)(C)c1ccc(O)cc1 | 0.793% | 
c1ccc(CN2CCNCC2)cc1 | -4.18% [at 194 µM] | 
CC[N+]1(CC)CCC(OC(=O)C(O)(c2ccccc2)c2ccccc2)C1 (stereo not drawn) | -1.52% | 
COc1cc(CCN)cc(OC)c1OC | -2.64% [at 104 µM] | 
Clc1ccccc1N1CCNCC1 | 0.141% | 
CC(=O)OCC1=C(C(=O)O)N2C(=O)[C@@H](N)[C@H]2SC1 | 2.84% [at 25.8 µM] | 
CCC1(c2ccccc2)C(=O)N(COC)C(=O)N(COC)C1=O | 5.63% | 
ClCCN1CCCC1 | -4.84% | 
CCN[C@H](C)Cc1cccc(C(F)(F)F)c1 | 1.36% [at 104 µM] | 
Nc1nc(N)nc(NC2CC2)n1 | -1.82% | 
COC(=O)C(Cl)C(=O)OC | 0.282% | 
CC(Cc1ccccc1)N(C)Cc1ccco1 (stereo not drawn) | -2.79% | 
C[C@]12CC[C@H]3[C@@H](CC[C@@]45O[C@H]4C(O)=C(C#N)C[C@]35C)[C@H]1CC[C@H]2O | -9.87% | 
CC(C)NC(C)C | 4.4% | 
